A selection: hits, their analogues and other compounds. The true share with any hit is near 2.1%.
NSD2 HMT inh: inhibitors of human histone methyltransferase NSD2. O96028. NSD2 peptide methylation, AlphaScreen, 120 min. inhibition, % at 12.5 µM. 310,000 tested, 0.54% active. AID 743445; in the data active = inhibition above about 50%
MLL AF4-AF9 inh: MLL-AF4/AF9 protein interaction inhibition | P42568 | AlphaScreen, biotin-AF4 peptide binding to FLAG-AF9 | inhibition, % at 10 µM | 350,000 tested, 0.47% active;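 active = every replicate reaching a set inhibition limit, whatever the replicate mean, cut at about 25% in these data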;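 note: 0% = plate neutral control median and 100% = total signal loss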
Target sequence (P42568 whole entry, looked up): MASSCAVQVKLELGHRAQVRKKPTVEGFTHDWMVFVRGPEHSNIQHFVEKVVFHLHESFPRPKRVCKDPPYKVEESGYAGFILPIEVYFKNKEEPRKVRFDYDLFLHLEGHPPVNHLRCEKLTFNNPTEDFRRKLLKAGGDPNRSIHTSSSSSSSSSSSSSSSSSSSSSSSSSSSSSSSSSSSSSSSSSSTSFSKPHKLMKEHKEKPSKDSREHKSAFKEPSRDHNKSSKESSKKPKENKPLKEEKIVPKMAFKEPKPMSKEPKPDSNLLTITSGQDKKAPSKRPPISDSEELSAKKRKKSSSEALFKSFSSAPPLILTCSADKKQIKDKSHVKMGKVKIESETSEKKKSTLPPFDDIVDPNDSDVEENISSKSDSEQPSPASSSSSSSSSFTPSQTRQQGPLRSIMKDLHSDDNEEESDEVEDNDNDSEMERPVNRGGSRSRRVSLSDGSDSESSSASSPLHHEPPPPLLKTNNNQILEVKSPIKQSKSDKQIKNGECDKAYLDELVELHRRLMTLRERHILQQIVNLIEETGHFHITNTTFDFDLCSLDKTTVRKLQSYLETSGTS
HIV Env fusion: blocks HIV Env-driven cell-cell fusion. HeLa-JRFL Env/CEM21 cell fusion, luciferase. inhibition, % at 12.3 µM. 360,000 tested, 1.1% active. AID 651610;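 active = mean replicate inhibition score of at least 50 and every replicate individually at or above 50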;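 note: 0% = plate neutral controls and 100% = maraviroc near 300 nM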
PGC1a acetyl inh: lowers PGC1a acetylation signal in U2OS cells. AID 651687. 350,000 tested, 0.17% active. inhibition, % at 15.6 µM. AlphaScreen anti-acetyl-lysine; with virally co-expressed GCN5 acetyltransferase;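 active = every replicate shows inhibition of at least 40%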;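 note: 0% = neutral control wells and 100% = positive control wells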
INS-1E GSIS act: GLuc luminescence reporter in INS-1E cells, primary screen for activators of glucose-dependent secretion of insulin | 370,000 tested, 0.61% active | INS-1E GLuc reporter insulin secretion, 2-3 h | AID 743287 | activation, % at 16.6 µM;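 active = lowest replicate activation of at least 40%, so every replicate reaches that level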;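 note: 0% = median of neutral control wells and 100% = median of IBMX positive control wells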
* = called active by the depositor; nt = not tested or not shown; [ ] = another dose, or the depositor's remark.

SMILES	NSD2 HMT inh	MLL AF4-AF9 inh	HIV Env fusion	PGC1a acetyl inh	INS-1E GSIS act
COc1cccc(C(NC(=O)c2ccccc2F)NC(=O)c2ccccc2F)c1	nt	nt	32.6	-0.7	nt
C[C@@H]1CN([C@H](C)CO)C(=O)c2cccc(NS(=O)(=O)c3cccs3)c2O[C@H]1CN(C)Cc1ccc(Oc2ccccc2)cc1	nt	5.8	nt	-1.2	-7.8
CCC[C@@H]1C[C@@]1(CCC)[C@@H](NP(=O)(c1ccccc1)c1ccccc1)c1ccc(C(=O)OC)cc1	nt	nt	95.7*	nt	nt
Cc1cc(Oc2ccccc2)nc(SCC(=O)Nc2ccc(Cl)c(Cl)c2)n1	3.3	nt	-15.0	-9.6	nt
O=C(CCC1CCCN(C(=O)c2cccnc2)C1)NCc1ccccc1F (centres undefined)	2.0	2.4	2.9	nt	9.3
COc1ccc(Br)cc1C(=O)Nc1cccc(NC(=O)c2ccco2)c1	-4.2	nt	-25.6	10.1	nt
C[C@H](CO)N1C[C@H](C)[C@H](CN(C)Cc2ccc(C(F)(F)F)cc2)OCCCC[C@H](C)Oc2ccc(NC(=O)Nc3ccccc3)cc2C1=O	nt	nt	72.8*[16.7 µM]	-6.8	11.7
COc1ccc(NC(=S)N(CCCN2CCCC2)Cc2cccn2Cc2ccc(Cl)cc2)cc1Cl	1.4	33.0*	11.2	-23.2	-26.7
Cc1ccc(S(=O)(=O)N2C[C@H]3[C@H]4C(=O)N(C5CCCCC5)C(=O)[C@H]4CC(=O)[C@H]3[C@@H]2c2cccc3ccccc23)cc1	nt	1.2	34.9	-12.9	6.7
C[C@@H]1CCCCO[C@@H](CN(C)Cc2ccc(C(F)(F)F)cc2)[C@@H](C)CN([C@H](C)CO)C(=O)c2cc(NC(=O)c3ccccc3)ccc2O1	nt	2.1	27.6[16.7 µM]	-8.9	-1.0
O=C(NCCN1CCOCC1)c1ccc(CS(=O)(=O)c2ccc(Br)cc2)o1	nt	2.3	-2.5	-11.1	7.9
CCn1c(SCC(=O)Nc2cc(C)on2)nc2c([nH]c3ccccc32)c1=O	-2.6	-2.9	nt	0.2	8.8
Brc1ccccc1-c1nnc2sc(Cc3ccccc3)nn12	1.8	nt	57.4*	7.6	nt
Cc1ccc(C(c2cc(Cl)c3cccnc3c2O)N2CCN(C)CC2)cc1 (centres undefined)	nt	nt	nt	5.6	nt
CCC(=O)c1ccc(OCC(O)Cn2cnc3ccccc32)cc1 (centres undefined)	0.1	nt	nt	-1.5	nt
C=CCNc1nc2c(c(=O)n(C)c(=O)n2C)n1CC	nt	0.5	20.6	2.9	5.0
COc1cccc(-n2c(=O)c3ccccc3n(CC(=O)NCC3CCCO3)c2=O)c1 (centres undefined)	1.7	-0.1	2.0	nt	75.5*
CN(C)CCCNC(=O)[C@H]1[C@H](CO)[C@H]2Cn3c(ccc(C4=CCCC4)c3=O)[C@H]2N1CCC(F)(F)F	nt	8.1	57.0*[16.7 µM]	nt	-1.1
COc1cccc(CNC(=O)CCS(=O)(=O)c2ccc3c(c2)NC(=O)C(C)S3)c1 (centres undefined)	1.2	0.8	2.6	nt	-1.8
O=C1C(=O)N(c2nccs2)C(c2ccccc2F)/C1=C(\O)c1ccc2c(c1)OCCO2 (centres undefined)	3.8	1.5	59.2*	9.1	-0.3
CCc1ccc(S(=O)(=O)/N=C2\C=C(Nc3ccc(C(=O)O)cc3)C(=O)c3ccccc32)cc1	nt	28.5*	73.5*	nt	-23.0
O=C(COc1ccccc1)NNc1c2ccccc2nc2ccccc12	0.8	nt	nt	35.3	nt
O=C(CNC1CCCCC1)N1CCc2ccccc2C1	-0.1	nt	-25.2	-2.7	nt
CCCCc1c(-c2ccccc2OC)ncn1Cc1ccc(Cl)cc1Cl	nt	1.9	12.3	nt	nt
CCC(NC(=O)Nc1nnc(C(F)(F)F)s1)(C(F)(F)F)C(F)(F)F	1.3	nt	nt	3.2	nt
SMILES	NSD2 HMT inh	MLL AF4-AF9 inh	HIV Env fusion	PGC1a acetyl inh	INS-1E GSIS act
O=C(Nc1ccncc1)c1ccc(Cl)c(S(=O)(=O)N2CCc3ccccc32)c1	-0.6	1.9	89.6*	nt	-17.6
COc1ccc2c3c([nH]c2c1)[C@H](CO)N(C(=O)NC(C)C)CC31CN(Cc2ccccc2)C1	nt	25.9*	nt	-2.1	-5.2
COc1ccccc1CCn1cnc(-c2cccc(F)c2)c1CC(C)C	nt	4.5	-10.7	nt	141.2*
CCNc1nc2c(c(=O)[nH]c(=O)n2C)n1Cc1ccc(F)cc1	nt	-1.0	11.5	-4.6	49.0*
COc1ccc(NC(=O)C2C3C=CC4(O3)C2C(=O)N(CCN2CCCCC2)C4C(=O)NC2CCCCC2)cc1 (centres undefined)	5.5	-1.5	-15.7	-2.6	7.0
CCCc1nc2c(=O)n(C)c(=O)nc-2n(C)n1	nt	-3.6	69.1*	74.5*	-39.6
COc1ccc(-c2[nH][nH]c(=O)c2NC(=O)c2ccc(C)cc2)cc1	nt	-0.7	nt	10.5	-0.1
C[C@@H]1CCCCO[C@@H](CN(C)Cc2ccc(C(F)(F)F)cc2)[C@@H](C)CN([C@H](C)CO)C(=O)c2cc(NC(=O)CCCN(C)C)ccc2O1	nt	5.4	9.9[16.7 µM]	-0.9	9.6
COc1ccc(-c2cc(-c3ccccc3)c(C#N)c(S(C)=O)n2)cc1 (centres undefined)	-1.3	nt	-84.5	85.0*	nt
Cc1c(C(=O)N2CCC2)oc2c(F)cccc12	-0.2	0.3	-13.3	-1.8	10.1
OC[C@@H]1[C@@H](c2ccc(C#CC3CCCC3)cc2)[C@@H]2CN(CCC(F)(F)F)CCCCN12	nt	14.6	nt	-17.4	46.4*
N#C[C@@H]1[C@H](c2ccc(-c3ccccc3F)cc2)[C@@H](CO)N1C(=O)Cc1ccccc1	nt	1.2	57.6*[16.7 µM]	-11.0	-16.7
CCCCCCCCN1C(=O)[C@H](CC(=O)N2CCCCC2)C[C@@]2(C(=O)OC)CCCCC=C12	nt	-5.2	23.4	nt	46.7*
COc1ccc(NC(=O)N[C@H]2CC[C@@H](CCn3cc(-c4ccccc4F)nn3)O[C@@H]2CO)cc1	nt	-1.6	11.4[16.7 µM]	-15.0	5.5
CCCCCCCCCn1ccc(=N)cc1	nt	nt	79.2*	-17.9	14.5
O=C(O)CCC(NC(=O)c1ccc(Cl)cc1)C(=O)O (centres undefined)	-0.6	0.0	11.6	nt	12.9
COc1ccccc1NC(=O)N1CCCCN2[C@@H](CO)[C@@H](c3ccc(C#CC4CCCC4)cc3)[C@@H]2C1	nt	11.1	nt	-31.3	55.2*
C#CCN(C[C@@H]1[C@@H](OC(=O)NCC2CCCCC2)[C@@H](OC(=O)NCC2CCCCC2)Cn2c(=O)ccc(=O)n21)S(=O)(=O)c1ccc(C)cc1	nt	-2.4	nt	91.4*	-27.6
COc1ccc(NC(C)=O)cc1NC(=O)C1CCCN1C(=O)c1cccs1 (centres undefined)	-2.4	-0.6	64.1*	nt	0.3
C[C@@H]1CCCCO[C@@H](CN(C)Cc2ccc(C(F)(F)F)cc2)[C@H](C)CN([C@@H](C)CO)C(=O)c2cc(NC(=O)Nc3ccc(C(F)(F)F)cc3)ccc2O1	nt	nt	58.9*[16.7 µM]	3.0	23.2
O=C(Cc1csc2ccccc12)NCC1CC1	0.0	-2.6	3.7	nt	5.2
N#C/C(=C\c1cccs1)c1nc2ccccc2[nH]1	nt	nt	-43.4	-11.6	-4.7
COc1ccc(NC(=O)Cn2c(=O)n(-c3ccccc3)c(=O)c3sccc32)c(OC)c1	1.9	1.6	-0.6	9.1	25.4
COc1ccc(-c2csc(C(C)(O)c3cccc(F)c3)n2)cc1OC (centres undefined)	10.9	-4.1	26.8	nt	23.7
COc1ccc(/C=C2/SC(=S)N(CCC(=O)O)C2=O)cc1	4.8	nt	57.6*	-20.7	-2.8
CCNS(=O)(=O)c1ccc(NC(=O)c2c(-c3ccccc3)noc2C)cc1	0.8	1.3	2.2	8.0	9.4
Cc1ccc(S(=O)(=O)/N=C2\C=C(Nc3cccc(C(=O)O)c3)C(=O)c3ccccc32)c(C)c1	117.1*	10.1	-23.1	nt	-25.8

Assay outcomes as filed in PubChem.
